Out of some 360,000 compounds screened, about 10,000 (2.8%) were called active. Another 4% or so got no clear call; they are omitted. This is one part of a sample in which actives are shown more often than they occur. Values without a mark were called inactive. Calls follow the shape of the dose curve; as a rule, active = well fitted inhibition curve with a large enough effect; inconclusive = small, poorly fitted or top-dose-only effect; inactive = flat fitted curve, though single readings scatter.
Molecular target: Serine/threonine-protein kinase PLK1 (Homo sapiens) (UniProt P53350)
Sequence (P53350 whole entry, looked up, the tested form may be a part): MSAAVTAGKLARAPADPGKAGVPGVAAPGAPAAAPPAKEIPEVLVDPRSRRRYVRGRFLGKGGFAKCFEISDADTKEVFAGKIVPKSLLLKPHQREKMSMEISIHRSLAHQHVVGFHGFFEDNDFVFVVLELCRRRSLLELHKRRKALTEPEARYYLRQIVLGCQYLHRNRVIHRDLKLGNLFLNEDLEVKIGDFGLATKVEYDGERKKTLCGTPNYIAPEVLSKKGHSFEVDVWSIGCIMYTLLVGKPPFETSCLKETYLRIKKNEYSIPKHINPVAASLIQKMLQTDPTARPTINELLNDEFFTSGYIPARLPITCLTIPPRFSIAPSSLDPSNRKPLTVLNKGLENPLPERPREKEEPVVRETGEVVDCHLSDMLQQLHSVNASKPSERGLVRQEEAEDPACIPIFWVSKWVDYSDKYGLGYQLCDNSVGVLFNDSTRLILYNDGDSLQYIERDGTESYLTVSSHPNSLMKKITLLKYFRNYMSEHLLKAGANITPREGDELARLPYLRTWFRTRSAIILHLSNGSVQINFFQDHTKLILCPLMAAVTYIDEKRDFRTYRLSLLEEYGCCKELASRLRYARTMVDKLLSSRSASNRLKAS
Assay: qHTS for Inhibitors of PLK1-PDB (polo-like kinase 1 - polo-box domain): Primary Screen; also: nearly all actives have a fitted effect of over 65% in size; as to max response, negative = inhibition: series mostly up to about 57 µM
Conditions: Plk1 PBD binding of FITC phosphopeptide, fluorescence polarization
% is scaled to controls: 0 for no effect and ±100 for the full control effect; potency is read from the fitted curve at half-maximal effect.

SMILES	max response, negative = inhibition [%]	Potency
CCc1nnc(NC(=O)C2CC(=O)N(c3ccc4c(c3)OCCO4)C2)s1 (stereo not given)		13.4 µM (active)
CCOC(=O)C1=CC[C@@H](c2ccccc2)N(S(=O)(=O)c2ccc(C)cc2)[C@H]1c1ccc(CC)cc1	-1.73	
CN1CCN(c2ccc(NC(=O)c3ccc4c(c3)[nH]c(=O)n4Cc3ccc(F)cc3)cc2)CC1	-2.57	
CSCCC(C(=O)NC(C)(C)C)n1c(-c2ccccc2)nc2ccccc21 (stereo not given)	-11.3	
Cc1ccc(CN2CCN(Cc3ccc4ncccc4c3)CC2CCO)cc1 (stereo not given)	-1.02	
COc1ccc(N2C(=O)CC(Sc3n[nH]c(-c4ccc(C)cc4)n3)C2=O)cc1 (stereo not given)		18.9 µM (active)
C/C=N/NC(=O)CCCC(=O)N/N=C/C		29.9 µM (active)
Cc1csc(NC(=O)Nc2ccccc2[N+](=O)[O-])n1	3.11	
N#CC1=C(N)Oc2[nH]c(=S)[nH]c(=O)c2C12C(=O)Nc1ccccc12 (stereo not given)		2.67 µM (active)
CCCNC(=O)c1cc(C2CCCN(C(=O)c3ccc4c(c3)CCO4)C2)on1 (stereo not given)	-6.48	
O=C(Nc1cccc2ccccc12)NC1CC1	-14.1	
Cc1nc2ccc(NC(=O)c3cccc(S(=O)(=O)N4CCOCC4)c3)cc2s1	-2.09	
CC1=NN(C(N)=S)C(=O)C1N=Nc1cc(Cl)ccc1Cl (stereo not given)		26.7 µM (active)
CN(C)c1ccnc(Nc2ccc(F)cc2)c1C#N	-0.535	
CCOc1ccc(NC(=O)C(C)N2C(=O)c3ccccc3C2=O)cc1 (stereo not given)	-11.1	
CCc1nc2c(OCc3ccc(C(=O)OC)cc3)cccn2c1N(C)C(=O)C(C)C	-10.3	
OCCc1ccc(NCCc2ccco2)cc1	-4.52	
CCc1ccccc1OCC(=O)Nc1ccc2c(c1)OCCO2	-10.4	
O=C(Nc1ccccc1)c1nnsc1S(=O)(=O)c1ccc(Cl)cc1		4.74 µM (active)
COc1ccc(NC(=O)C(c2ccncc2)n2c(=O)c(-c3cc4ccccc4[nH]3)nc3ccccc32)cc1 (stereo not given)	12.4	
O=C(NCc1cccs1)c1ccc(Br)o1	-4.89	
CCCn1c(=S)[nH]c2ccc(C(F)(F)F)cc21		10.6 µM (active)
CCOC(=O)[C@]12CCC=C1N(Cc1ccco1)C(=O)[C@H](CC(=O)N1CCSCC1)C2	-15.1	

SMILES	max response, negative = inhibition [%]	Potency
O=C(Oc1ccc([N+](=O)[O-])cc1)c1ccc2ccccc2n1	-21.6	
Cc1ccc(CNC(=O)c2cccnc2Cl)cc1	-17.3	
Cc1ccc(S(=O)(=O)NCCSc2ccccc2)cc1[N+](=O)[O-]	1.72	
OC(c1cc(Cl)cc(Cl)c1)c1ncc(-c2ccccc2C(F)(F)F)[nH]1 (stereo not given)	4.04	
Cc1cc(C)c2c(=O)n3c(nc2c1)C(CC(C)C)NC(=O)c1cc2ccccc2cc1-3 (stereo not given)	1.09	
COc1ccc(CC(N)c2csc(NC(=O)NC(c3ccccc3)c3ccccc3)n2)cc1 (stereo not given)	-3.78	
COc1ccc(C(=O)C(OP(=O)(OC)OC)c2ccccc2OC)cc1 (stereo not given)	-7.71	
CCCCNC(=O)C1CCC(=O)N1CCc1ccccc1 (stereo not given)	-10.6	
Cc1ccc(N(C(=O)C(F)(F)F)C(C(=O)NC2CCCCC2)c2ccncc2)cc1C (stereo not given)		11.9 µM (active)
CN(C)CCN1CCN(c2cc(-c3cccc(Cl)c3)nc3ccnn23)CC1	-12.4	
CCc1nc2c(OCCOc3ccccc3)cccn2c1N(C=O)Cc1ccc(OC)cc1	-6.91	
CCOc1ccc(-n2c(N)c(C(=O)NCC3CCCO3)sc2=S)cc1 (stereo not given)		23.8 µM (active)
CC12CN(Cc3ccccc3)CC(C)(CN(Cc3ccccc3)C1)C2=NO		5.32 µM (active)
CCC(C(=O)NCc1ccc(OC)cc1)n1nc(C)n2c(cc3occc32)c1=O (stereo not given)	-1.71	
COC(=O)[C@@]1(Sc2ccc(C)cc2)CC(=O)N(c2cccc(SC)c2)[C@@H]1c1ccccc1	-14.8	
Cc1cc(N2C(=O)C(O)=C(C(=O)c3ccc(C)o3)C2c2ccc(OCc3ccccc3)cc2)no1 (stereo not given)		21.2 µM (active)
O=C(Nc1ccc(N2CCOCC2)cc1)c1cccc(S(=O)(=O)N2CCOCC2)c1	-5.11	
CC(=O)Nc1cccc(Nc2ccc(C#N)cc2)c1	0.998	
CC(C)CC1C(=O)N(Cc2cn(Cc3ccco3)nn2)CCS(=O)(=O)N1Cc1ccc(-c2ccc(Cl)c(Cl)c2)cc1 (stereo not given)	-13.6	
CCCC(=O)N1CCc2[nH]c3ccccc3c2C1		26.7 µM (active)
N#Cc1c(-c2ccc(F)cc2)nc(-c2ccccc2)[nH]c1=O	-13.6	
Cc1ccc(CN2CC(N3CCC(Cc4ccccc4)CC3)CS2(=O)=O)cc1 (stereo not given)	-6.9	
CCOC(=O)CSc1nccc(N(C)C)c1C#N	-3.55	

SMILES	max response, negative = inhibition [%]	Potency
Cc1cc(NC(=O)c2ccccc2C)no1	-3.17	
CC[C@@H]1CC2=C(C(=O)OC(C)(C)O2)[C@@H](CC)O1	0.545	
O=C1c2ccccc2-c2ccccc2NC1O (stereo not given)	-5.82	
CC1=C(C(=O)N2CCOCC2)CC(CC(=O)NCc2ccco2)C(=O)N1Cc1ccc(F)cc1 (stereo not given)	-9	
CC(C)Nc1nc(NCCOc2ccccc2Cl)c2sccc2n1	4.77	
CC1=NN(C(=O)c2ccc(Br)cc2)C(O)(c2ccccc2)C1 (stereo not given)	-4.08	
COc1ccc2oc(=O)cc(-c3cc4ccccc4o3)c2c1		26.7 µM (active)
COc1ccc(-c2cc(C(=O)N3CCN(Cc4ccc5c(c4)OCO5)CC3)on2)cc1OC		5.97 µM (active)
CC(=O)N1C[C@@H](CO)[C@@H](N(C)C(=O)c2ccco2)C[C@H]1c1ccccc1	-12.5	
CCCCN(C=O)c1c(CC)nc2c(OCc3ccccc3C(=O)OC)cccn12	-4.2	
O=C(NCc1ccc(F)cc1)c1cc(C2CCCCN2C(=O)C2CCCCC2)on1 (stereo not given)	2.6	
COc1ccc(N2CCN(C(=O)Cn3cnc4sc(C)c(S(=O)(=O)N5CCOCC5)c4c3=O)CC2)cc1	-11.3	
COc1cc(/C=C2\SC(=O)NC2=O)ccc1OCc1ccc(Cl)nc1	-13.4	
O=C(c1ccco1)N1CCN(C(=O)C2CC(c3ccc(Cl)c(Cl)c3)=NO2)CC1 (stereo not given)	-17	
Cc1ccc(-n2c(Cc3cccs3)nnc2SCC(=O)OC(C)C)cc1	-2.98	
CCCCn1nnnc1C1(C)CCC(=O)N1Cc1ccc(OC)c(OC)c1 (stereo not given)	-1.18	
CC(Oc1cccc(NC(=O)c2cccs2)c1)C(=O)c1ccccc1 (stereo not given)	-3.5	
Cc1ccc(NC(=O)C2CCCN2S(=O)(=O)c2cccc3cccnc23)c(C)c1 (stereo not given)	-3.33	
COc1ccccc1NC(=O)C(CC(=O)O)Cc1cc(C)cc(C)c1 (stereo not given)	-4.75	
CCOC(=O)c1sc(=S)n(-c2cccc(OC)c2)c1N		14.1 µM (active)
OC(c1ccc(Cl)c(F)c1)c1ncc(-c2ccccc2Cl)[nH]1 (stereo not given)	3.86	
COC(=O)[C@@]12C[C@@H](CC(=O)NCCCCc3ccccc3)C(=O)N(CCc3ccc(OC)c(OC)c3)C1=CCC(C)(C)C2	-6.86	
CC(=O)Nc1cnc(-c2ccc(O)cc2C)cn1	-2.97	

SMILES	max response, negative = inhibition [%]	Potency
CC(=O)Nc1ccc(CN2CCN(Cc3ccc(F)c(F)c3)C(CCO)C2)cc1 (stereo not given)		18.9 µM (active)
C[C@H](CO)N1C[C@H](C)[C@H](CN(C)C(=O)c2ccncc2)OCc2ccccc2-c2c(n(C)c3ccccc23)C1=O	-5.78	
C[C@H](CO)N1C[C@H](C)[C@@H](CN(C)C(=O)Nc2ccc3c(c2)OCO3)Oc2c(cccc2N(C)C)C1=O	-11.3	
CCn1c(C(C)NC(=O)c2ccc(C)cc2)n[nH]c1=S (stereo not given)	-15.1	
COc1ccccc1-n1c(SCC(=O)O)nc2sc3c(c2c1=O)CCC3	-11.7	
CCN(C(=O)CSc1cccc[n+]1[O-])c1ccccc1	4.89	
Cn1c(=O)c2cc(NC(=O)NCCc3cccs3)ccc2n1Cc1cccc(C(F)(F)F)c1	-2.39	
COc1ccc2nc(N3C(=O)C(O)=C(C(=O)c4ccco4)C3c3ccco3)sc2c1 (stereo not given)	-16.7	
O=C(COc1ccccc1)Nc1ccc(N2CCN(C(=O)c3cccs3)CC2)cc1		26.7 µM (active)
CSc1ccccc1C(=O)NCc1ccccc1	-11.2	
Nc1nc2c(ncn2[C@@H]2O[C@H](CNS(=O)(=O)N3CCc4ccccc4C3)[C@@H](O)[C@H]2O)c(=O)[nH]1	-3.21	
O=C(O)CC1=C(Nc2ccccc2)C(=O)N(c2ccccc2)C1c1ccc(Cl)cc1 (stereo not given)	-11.1	
CCOC(=O)C1=CC[C@@H](c2ccccc2)N(S(=O)(=O)c2ccc(C)cc2)[C@H]1c1cccc(OC)c1	-10.4	
O=C(CSc1cccc[n+]1[O-])NCCCc1ccccc1	-10.9	
CCc1nc2c(OCc3ccc(C(F)(F)F)cc3)cccn2c1N(C)C(=O)CC(C)C	0.499	
Cc1nnc(Sc2nc3c(c(=O)[nH]c(=O)n3C)n2Cc2ccccc2)s1	0.479	
O=C(COC(=O)c1cncc(Br)c1)Nc1ccc(S(=O)(=O)N2CCOCC2)cc1	-5.27	
COc1cc(OC)c(C(=S)N2CCCC2)cc1OC		11.9 µM (active)
Nc1ncnc2c1ncn2[C@@H]1O[C@H](C(=O)NCC(F)(F)F)[C@@H](O)[C@H]1O	-5.72	
Cc1ccc(-c2c(N)nc3ncccn23)cc1	2.55	
COc1ccc(-c2cn(-c3ccc(OC)cc3)c(=S)[nH]2)cc1		21.2 µM (active)

Reference: PubChem BioAssay AID720504 (National Center for Advancing Translational Sciences (NCATS), 2013)
